From PubChem BioAssay (Tox21)
Inconclusive results are not listed. Active and inactive are the calls of the source. Unless noted, the call rests on the fitted dose curve; in most records, active means well fitted curve in the direction sought with a large enough effect in the repeat runs; inconclusive means weak or mixed curves; inactive means no such curve, though single readings can be large; an effect the other way counts as inactive or inconclusive.

Legend:
[1] = qHTS assay to identify small molecule agonists of the sonic hedgehog signaling (Shh) pathway (AID 1259368; calls by dose curve;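 further: NIH/3T3-derived 3T3Gli1-Luc cells carrying a stable Gli1-driven firefly luciferase reporter; series mostly up to about 92 µM; nearly all actives have a fitted effect of over 15% in size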)
In short: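 Read-out: firefly luciferase luminescence from a Gli1 response element reporter stably integrated in NIH/3T3-derived 3T3Gli1-Luc cells, measured 30 min at room temperature after reagent addition. Compound exposure lasted 24 hr at 37 C, 5% CO2.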

[2] = qHTS assay to identify small molecule antagonists of the sonic hedgehog signaling (Shh) pathway (AID 1259369; calls by dose curve; further: nearly all actives have a fitted effect of over 45% in size; further: potency means the concentration at half of the fitted maximal effect)
In short: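 Luminescence readout: firefly Luc under Gli1 response element in 3T3Gli1-Luc cells (NIH/3T3 clone). Antagonist mode, stimulation by conditioned medium; compound exposure 24hr at 37 C, 5% CO2.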

[3] = qHTS assay to identify small molecule agonists of the androgen receptor (AR) signaling pathway in the presence of an antagonist - cell viability counter screen (AID 1259379); further: nearly all actives have a fitted effect of over 25% in size; further: potency means the concentration at half of the fitted maximal effect
In short: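 Viability counter screen: CellTiter-Fluor fluorescence, measured in the same wells as the luciferase read-out. MDA-kb2 cells, 3,000/well, with nilutamide at 3.0uM final and compounds at 15 concentrations, 16 hr at 37C, 0% CO2.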

[4] = qHTS assay to identify small molecule antagonists of the estrogen receptor beta (ER-beta) signaling pathway - cell viability counter screen (AID 1259382);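 further: HEK293T cells carrying ER-beta-UAS-bla reporter stimulated with estradiol; series mostly up to about 92 µM; nearly all actives have a fitted effect of over 55% in size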
In short: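 Luminescent ATP read-out (CellTiter-Glo, 30 min, RT) taken in the same wells as the bla reporter assay. HEK293T ER-beta-UAS-bla cells in 2% charcoal-stripped FBS were exposed to compounds with 1nM E2 for 16 hr at 37C.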

[5] = qHTS assay to identify small molecule agonists or antagonists of the thyroid stimulating hormone receptor (TSHR) signaling pathway - wild type cell line counter screen (AID 1259384; calls by dose curve)
In short: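 Wild-type Hek293 cells, 800/well, 18 h at 37C, then compound with Ro20-1724 for 30 min RT. cAMP by HTRF (cAMP-d2/anti-cAMP cryptate), 1 h RT, fluorescence read. 15 concentrations, triplicates.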

[6] = qHTS assay to identify small molecule agonists of the estrogen receptor alpha (ER-alpha) signaling pathway in the presence of an antagonist - cell viability counter screen (AID 1259386);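 further: cells exposed to compounds for 22 h at 37 °C before the viability read; nearly all actives have a fitted effect of over 30% in size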; further: potency means the concentration at half of the fitted maximal effect
In short: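 Read-out: CellTiter-Fluor fluorescence after 1hr reagent incubation, measured in the same wells as the luciferase readout. VM7Luc4E2 cells were exposed to 15 compound concentrations with 10.0nM ICI-182,780 for 22hr at 37C.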

[7] = molecular target: Progesterone receptor (Homo sapiens) (UniProt P06401); assay: qHTS assay to identify small molecule agonists of the progesterone receptor (PR) signaling pathway (AID 1346784; calls by dose curve; further: nearly all actives have a fitted effect of over 30% in size)
In short: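 The screen uses PR-UAS-bla HEK 293T cells in charcoal-stripped serum (2%). Compounds are applied for 16 hr at 37C after a 6 hr pre-incubation, and reporter activity is detected with a FRET beta-lactamase substrate after 2 hr at room temperature.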

[8] = molecular target: Progesterone receptor (Homo sapiens) (UniProt P06401); assay: qHTS assay to identify small molecule antagonists of the progesterone receptor (PR) signaling pathway (AID 1346795; active means well fitted inhibition curve with a large enough effect in the signal ratio in the repeat runs, not every such curve was filed as active; the % refers to the signal ratio)
In short: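 After 6 hr plating at 37C in 2% stripped-serum medium, PR-UAS-bla HEK293T cells got compounds, then 1 nM R5020. Sixteen hours later, LiveBLAzer substrate was applied for 2 hr at room temperature and fluorescence was recorded.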

[9] = qHTS assay to identify small molecule antagonists of the progesterone receptor (PR) signaling pathway - cell viability counter screen (AID 1346798); further: series mostly up to about 92 µM; nearly all actives have a fitted effect of over 50% in size
In short: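 Viability was determined by ATP-based luminescence (CellTiter-Glo) in PR-UAS-bla HEK293T cells cultured in 2% charcoal-stripped serum and incubated 16 hr with compounds under R5020 stimulation.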

[10] = qHTS assay to identify small molecule antagonists of the TGF-beta/Smad signaling pathway - cell viability counter screen (AID 1346824); further: nearly all actives have a fitted effect of over 50% in size
In short: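 SBE-bla HEK 293T cells, incubated overnight, then compound plus 0.25 ng/mL TGF-beta1 (stock added) for 5 hr at 37 C. Viability was read in the same wells by CellTiter-Glo luminescence after 30 min at room temperature.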

[11] = qHTS assay to identify small molecule agonists of the TGF-beta/Smad signaling pathway - cell viability counter screen (AID 1346829); further: top concentration of the series differs between compounds; nearly all actives have a fitted effect of over 45% in size
In short: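 SBE-bla HEK 293T cells plated overnight, compound exposure 5 hr at 37 C. Viability read in the same wells by CellTiter-Glo luminescence after 30 min at room temperature, following the beta-lactamase read.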

[12] = qHTS assay to identify small molecule agonists of the TGF-beta/Smad signaling pathway (AID 1346859; active means well fitted activation curve with a large enough effect in the signal ratio in the repeat runs, not every such curve was filed as active; the % refers to the signal ratio; further: series mostly up to about 77 µM)
In short: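 Dual-wavelength fluorescence (460/530 nm emission) quantified beta-lactamase expression under the Smad binding element in HEK 293T cells following 5 hr compound treatment at 37 C.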

[13] = molecular target: Thyrotropin-releasing hormone receptor (Homo sapiens) (UniProt P34981); assay: qHTS assay to identify small molecule antagonists of the thyrotropin-releasing hormone receptor (TRHR) signaling pathway (AID 1346877; active means well fitted inhibition curve with a large enough effect in the repeat runs, not every such curve was filed as active; further: series mostly up to about 51 µM)
In short: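 HEK293/TRHR cells, 18 h, 37 °C; Ca2+ dye 2 h; cpd 5 min RT; TRH 1 nM final; fluorescence read 3 min, 1 s intervals; 15 concs, triplicate.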

[14] = molecular target: Estrogen receptor (Homo sapiens) (UniProt P03372); assay: qHTS assay to identify small molecule agonists of the estrogen receptor alpha (ER-alpha) signaling pathway in the presence of an antagonist (AID 1259383; calls by dose curve; further: top concentration of the series differs between compounds; nearly all actives have a fitted effect of over 15% in size)
In short: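 Luciferase luminescence (ONE-Glo, 30min at room temperature) measured in VM7Luc4E2 cells after 22hr compound exposure at 15 concentrations, with 10.0nM ICI-182,780 final present; cells express endogenous ER-alpha and carry four EREs upstream of luciferase.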

[15] = molecular target: Thyrotropin receptor (Homo sapiens) (UniProt P16473); assay: qHTS assay to identify small molecule antagonists of the thyroid stimulating hormone receptor (TSHR) signaling pathway (AID 1259385; calls by dose curve; further: nearly all actives have a fitted effect of over 20% in size)
In short: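 TSHR-HEK293 cells (800/well) plated 18 h, then compounds with Ro20-1724 and TSH at 1.5 ng/mL final, 30 min at room temperature. cAMP quantified by HTRF (cAMP-d2/anti-cAMP-cryptate, 1 h); 15 concentrations in triplicate.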

[16] = qHTS assay to identify small molecule agonists of the progesterone receptor (PR) signaling pathway - cell viability counter screen (AID 1346799; calls by dose curve; further: nearly all actives have a fitted effect of over 45% in size)
In short: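 Viability was scored by ATP luminescence (CellTiter-Glo, 30 min, room temperature) in the same wells used for the reporter readout, after 16 hr compound exposure of PR-UAS-bla HEK293T cells.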

[17] = qHTS assay to identify small molecule agonists of the estrogen receptor beta (ER-beta) signaling pathway - cell viability counter screen (AID 1259380); further: nearly all actives have a fitted effect of over 30% in size; further: potency means the concentration at half of the fitted maximal effect
In short: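 Luminescence read-out (CellTiter-Glo, 30 min, room temp) taken in the same wells as the beta-lactamase reporter assay; ER-beta-UAS-bla HEK293T cells exposed to DMSO-dissolved compounds for 16 hr at 37C in 2% charcoal-stripped FBS medium.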

[18] = molecular target: Androgen receptor (Homo sapiens) (UniProt P10275); assay: qHTS assay to identify small molecule agonists of the androgen receptor (AR) signaling pathway in the presence of an antagonist (AID 1259381; calls by dose curve; further: nearly all actives have a fitted effect of over 15% in size)
In short: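 Luciferase read-out (ONE-Glo, 30min room temperature) in MDA-kb2 MMTV-reporter cells; agonist mode run in presence of AR antagonist nilutamide, 3.0uM final. Compounds tested as 15-point series, 16hr exposure at 37C, 0% CO2.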

Measured: Potency

Chain of Thyrotropin-releasing hormone receptor (Homo sapiens) (P34981 whole entry, looked up): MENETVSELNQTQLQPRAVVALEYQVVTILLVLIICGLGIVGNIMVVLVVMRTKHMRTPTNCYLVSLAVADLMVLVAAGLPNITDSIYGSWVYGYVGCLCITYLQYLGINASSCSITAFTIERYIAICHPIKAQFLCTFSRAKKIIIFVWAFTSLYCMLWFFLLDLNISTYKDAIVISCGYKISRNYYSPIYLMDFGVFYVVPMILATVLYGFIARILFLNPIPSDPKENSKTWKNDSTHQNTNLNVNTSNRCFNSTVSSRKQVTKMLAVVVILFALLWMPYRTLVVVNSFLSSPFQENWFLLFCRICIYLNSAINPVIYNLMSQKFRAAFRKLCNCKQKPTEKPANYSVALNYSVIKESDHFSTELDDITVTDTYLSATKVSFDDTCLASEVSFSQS
Chain of Progesterone receptor (Homo sapiens) (P06401 whole entry, looked up): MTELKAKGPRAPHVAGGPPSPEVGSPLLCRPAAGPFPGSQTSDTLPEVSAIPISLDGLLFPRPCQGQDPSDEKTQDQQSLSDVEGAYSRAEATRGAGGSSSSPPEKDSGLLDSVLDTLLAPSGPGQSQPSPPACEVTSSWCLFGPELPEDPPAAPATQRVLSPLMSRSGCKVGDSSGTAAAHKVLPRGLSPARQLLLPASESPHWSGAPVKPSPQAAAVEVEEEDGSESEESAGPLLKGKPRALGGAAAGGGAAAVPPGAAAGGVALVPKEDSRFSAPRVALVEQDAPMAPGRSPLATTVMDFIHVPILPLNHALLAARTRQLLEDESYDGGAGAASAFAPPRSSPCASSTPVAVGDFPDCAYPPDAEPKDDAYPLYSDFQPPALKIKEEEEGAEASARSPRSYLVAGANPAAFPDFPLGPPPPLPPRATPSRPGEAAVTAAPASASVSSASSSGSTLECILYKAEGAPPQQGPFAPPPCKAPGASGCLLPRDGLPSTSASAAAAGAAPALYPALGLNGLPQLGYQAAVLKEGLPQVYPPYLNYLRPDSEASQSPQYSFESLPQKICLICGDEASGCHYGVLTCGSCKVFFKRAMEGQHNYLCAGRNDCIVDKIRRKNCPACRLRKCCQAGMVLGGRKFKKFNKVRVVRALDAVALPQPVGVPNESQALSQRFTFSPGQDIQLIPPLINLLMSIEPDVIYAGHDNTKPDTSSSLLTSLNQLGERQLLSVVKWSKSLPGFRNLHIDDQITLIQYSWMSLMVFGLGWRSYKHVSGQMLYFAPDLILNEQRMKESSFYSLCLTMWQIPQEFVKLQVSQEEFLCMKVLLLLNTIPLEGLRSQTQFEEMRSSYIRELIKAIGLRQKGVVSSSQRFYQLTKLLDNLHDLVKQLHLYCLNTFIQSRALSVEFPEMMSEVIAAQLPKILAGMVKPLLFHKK
Chain of Estrogen receptor (Homo sapiens) (P03372 whole entry, looked up): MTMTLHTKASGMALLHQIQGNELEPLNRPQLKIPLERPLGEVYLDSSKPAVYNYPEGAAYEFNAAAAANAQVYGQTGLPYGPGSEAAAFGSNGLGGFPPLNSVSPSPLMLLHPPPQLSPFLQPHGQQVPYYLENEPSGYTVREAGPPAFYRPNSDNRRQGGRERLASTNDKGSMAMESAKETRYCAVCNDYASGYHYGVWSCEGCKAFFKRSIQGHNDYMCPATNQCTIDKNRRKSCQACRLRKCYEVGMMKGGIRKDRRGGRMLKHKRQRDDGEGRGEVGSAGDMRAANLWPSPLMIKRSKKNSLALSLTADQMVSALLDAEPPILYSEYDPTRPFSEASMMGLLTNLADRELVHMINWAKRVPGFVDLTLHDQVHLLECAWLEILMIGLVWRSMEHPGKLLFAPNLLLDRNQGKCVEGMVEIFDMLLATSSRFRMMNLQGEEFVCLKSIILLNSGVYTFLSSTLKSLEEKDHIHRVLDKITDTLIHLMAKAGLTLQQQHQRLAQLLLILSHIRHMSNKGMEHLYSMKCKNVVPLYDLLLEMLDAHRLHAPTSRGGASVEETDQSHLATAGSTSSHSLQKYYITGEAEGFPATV
Chain of Thyrotropin receptor (Homo sapiens) (P16473 whole entry, looked up): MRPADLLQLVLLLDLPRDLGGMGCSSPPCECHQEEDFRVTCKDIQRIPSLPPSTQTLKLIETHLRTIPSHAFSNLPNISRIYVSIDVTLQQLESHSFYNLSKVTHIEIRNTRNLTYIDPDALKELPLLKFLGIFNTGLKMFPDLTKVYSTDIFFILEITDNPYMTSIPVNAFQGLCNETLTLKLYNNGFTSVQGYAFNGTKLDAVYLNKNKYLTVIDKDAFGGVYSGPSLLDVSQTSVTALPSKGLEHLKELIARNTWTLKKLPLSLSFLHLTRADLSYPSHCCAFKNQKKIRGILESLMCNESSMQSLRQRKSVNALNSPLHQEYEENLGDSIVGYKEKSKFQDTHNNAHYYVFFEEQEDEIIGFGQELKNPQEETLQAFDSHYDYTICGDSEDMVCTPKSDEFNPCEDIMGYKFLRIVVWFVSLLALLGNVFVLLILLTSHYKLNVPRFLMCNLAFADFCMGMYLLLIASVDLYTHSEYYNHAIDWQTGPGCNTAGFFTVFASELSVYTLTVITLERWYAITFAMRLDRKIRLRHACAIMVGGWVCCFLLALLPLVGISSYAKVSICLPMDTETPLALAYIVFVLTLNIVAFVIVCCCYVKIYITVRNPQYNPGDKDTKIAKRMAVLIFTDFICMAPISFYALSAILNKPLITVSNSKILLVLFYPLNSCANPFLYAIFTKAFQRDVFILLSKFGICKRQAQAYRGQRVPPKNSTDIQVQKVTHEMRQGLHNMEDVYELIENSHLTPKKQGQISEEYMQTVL
Chain of Androgen receptor (Homo sapiens) (P10275 whole entry, looked up): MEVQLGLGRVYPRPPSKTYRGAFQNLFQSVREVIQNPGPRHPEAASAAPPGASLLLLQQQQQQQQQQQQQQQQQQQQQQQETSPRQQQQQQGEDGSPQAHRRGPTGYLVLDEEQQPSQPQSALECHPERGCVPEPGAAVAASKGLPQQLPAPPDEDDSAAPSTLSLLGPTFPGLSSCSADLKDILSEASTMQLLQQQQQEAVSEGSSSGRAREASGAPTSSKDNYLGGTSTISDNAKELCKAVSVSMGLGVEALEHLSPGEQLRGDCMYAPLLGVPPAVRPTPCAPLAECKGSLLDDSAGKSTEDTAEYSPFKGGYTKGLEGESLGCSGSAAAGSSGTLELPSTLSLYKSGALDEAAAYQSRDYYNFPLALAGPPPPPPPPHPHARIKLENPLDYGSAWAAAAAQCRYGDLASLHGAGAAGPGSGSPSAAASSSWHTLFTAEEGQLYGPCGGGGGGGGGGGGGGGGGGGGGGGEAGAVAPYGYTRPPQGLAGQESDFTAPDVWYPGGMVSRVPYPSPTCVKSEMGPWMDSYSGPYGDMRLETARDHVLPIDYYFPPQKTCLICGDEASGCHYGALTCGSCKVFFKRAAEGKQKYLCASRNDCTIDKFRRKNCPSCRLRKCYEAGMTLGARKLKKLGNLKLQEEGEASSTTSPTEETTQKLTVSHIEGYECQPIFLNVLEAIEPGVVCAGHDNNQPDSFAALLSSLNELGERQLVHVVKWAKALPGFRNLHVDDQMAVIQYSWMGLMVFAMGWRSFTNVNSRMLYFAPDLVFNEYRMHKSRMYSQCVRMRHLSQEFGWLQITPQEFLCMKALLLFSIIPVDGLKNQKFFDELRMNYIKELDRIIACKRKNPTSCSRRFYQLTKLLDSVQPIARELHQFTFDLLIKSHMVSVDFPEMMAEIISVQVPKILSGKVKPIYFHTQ

O=C(O)COCC(=O)O
not listed: [14] | [15] | [16] | [17] | [18]
inactive: all other assays above

CC1(COc2ccc(CC3SC(=O)NC3=O)cc2)CCCCC1 (stereo unspecified)
not listed: [8] | [9] | [16] | [17] | [18]
inactive: all other assays above

[O-][n+]1ccc(Cl)cc1
inactive: [1] | [2] | [3] | [6] | [8] | [9] | [16] | [10] | [11] | [12]

Oc1ccc(CCNCCCCCCNCCc2ccccc2)cc1O
active: [2] 9.44 µM
not listed: [4] | [6] | [17] | [18]
inactive: all other assays above

CC(C(=O)O)c1ccc(/C=C2\CCCCC2=O)cc1 (stereo unspecified)
not listed: [8] | [13] | [14] | [15] | [18]
inactive: all other assays above

CC(CC(C#N)(c1ccccc1)C(C)C)N(C)C (stereo unspecified)
not listed: [3] | [13] | [15]
inactive: all other assays above

CCc1cnc(C(=O)O)c(C(=O)O)c1
not listed: [4] | [5] | [7] | [15] | [17] | [18]
inactive: all other assays above

C=CC(O)CCCCC (stereo unspecified)
not listed: [14] | [18]
inactive: all other assays above

Nc1cccc2c(=O)[nH][nH]c(=O)c12
active: [17] 24.5 µM
not listed: [4] | [7] | [9] | [13] | [16] | [18]
inactive: all other assays above

CCCCCCCCCCCCSCCOCCO
not listed: [7] | [17] | [18]
inactive: all other assays above

CCc1c(C)[nH]c2c1C(=O)C(CN1CCOCC1)CC2 (stereo unspecified)
not listed: [4] | [7] | [8] | [14] | [18]
inactive: all other assays above

CCCCCCCCOCCCN
active: [2] 30.6 µM
not listed: [4] | [6] | [16] | [17]
inactive: all other assays above

COc1ccc(/C=C/S(=O)(=O)NC(=O)c2ccc(C)cc2Cl)cc1
inactive: [1] | [2] | [3] | [5] | [15] | [7] | [10] | [11] | [12] | [13]

O=C(O)c1cc(C(=O)O)cc([N+](=O)[O-])c1
not listed: [14] | [18]
inactive: all other assays above

Nc1nc(Cl)nc2c1ncn2[C@H]1C[C@H](O)[C@@H](CO)O1
active: [2] 0.383 µM
not listed: [5] | [7] | [14] | [15] | [18]
inactive: all other assays above

CC(C)C[C@H](NC(=O)[C@H](Cc1ccccc1)NC(=O)c1cnccn1)B(O)O
active: [3] 0.0473 µM | [17] 4.22 µM | [6] 0.841 µM
not listed: [4] | [7] | [8] | [18]
inactive: all other assays above

Cc1ccc(S(=O)(=O)NC(=O)NC2CCCC2)cc1
not listed: [4] | [7] | [14] | [16] | [18]
inactive: all other assays above

OCCOc1cccc(OCCO)c1
not listed: [10] | [14] | [18]
inactive: all other assays above

C=CC(=O)NC(C)(C)C
not listed: [4] | [16] | [18]
inactive: all other assays above
